PubChem BioAssay AID1851 (National Center for Advancing Translational Sciences (NCATS), 2009)
Several values for one entry are separate records, joined by “and”; a condition that tells them apart may be missing. Equal values may be shown once. Out of some 16,000 compounds screened, about 2,600 (16%) were called active. Not shown: some 20% with an inconclusive outcome. Calls follow the shape of the dose curve; as a rule, active = well fitted curve in the direction sought with a large enough effect; inconclusive = small, poorly fitted or top-dose-only effect, or effect the other way; inactive = no such curve, though single readings can be large or run the other way. Only a sample is shown.

Molecular target: Cytochrome P450 2D6 (Homo sapiens) (UniProt P10635)
Sequence (P10635 whole entry, looked up): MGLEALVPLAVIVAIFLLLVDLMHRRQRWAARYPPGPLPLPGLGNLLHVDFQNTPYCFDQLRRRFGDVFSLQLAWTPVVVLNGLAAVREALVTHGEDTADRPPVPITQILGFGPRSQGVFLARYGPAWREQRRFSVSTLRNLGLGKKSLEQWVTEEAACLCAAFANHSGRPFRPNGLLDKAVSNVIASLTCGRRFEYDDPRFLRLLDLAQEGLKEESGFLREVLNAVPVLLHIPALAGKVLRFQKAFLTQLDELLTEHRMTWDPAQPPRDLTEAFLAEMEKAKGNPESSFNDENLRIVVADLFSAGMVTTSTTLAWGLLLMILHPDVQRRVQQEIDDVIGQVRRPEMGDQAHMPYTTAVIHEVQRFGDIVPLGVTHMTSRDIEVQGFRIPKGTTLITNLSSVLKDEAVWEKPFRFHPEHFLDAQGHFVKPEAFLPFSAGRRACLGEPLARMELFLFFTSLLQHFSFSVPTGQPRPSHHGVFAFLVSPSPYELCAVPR
Assay: Cytochrome panel assay with activity outcomes
Conditions: recombinant CYP, pro-luciferin dealkylation, luminescence, p450-cyp2d6; series mostly up to 57.1 µM; activity, negative = inhibition: at the top concentration
% is scaled to controls: 0 for no effect and ±100 for the full control effect.

SMILES	activity, negative = inhibition	AC50
CCOc1ccc(Cl)cc1CNCCNCCO		11.2 µM (active)
CCCCCCCCOC1OC(CO)C(O)C(O)C1NC(C)=O (configuration not stated)	10% (inactive)	
COc1ccc(-c2ccc(=O)n(CC(=O)Nc3nnc(C(C)C)s3)n2)cc1OC	4.75% (inactive)	
CC1Cc2ccccc2N1C(=O)Cn1cc([N+](=O)[O-])cn1 (configuration not stated)	-4.04% (inactive)	
N#C/C(=C\c1ccc(O)c(O)c1)C(=O)NCCCc1ccccc1		31.6 µM (active)
CCOC(=O)C1=C(COc2ccc(F)cc2Cl)NC(=O)NC1c1cc(C)ccc1C (configuration not stated)	-19.5% (inactive)	
C/C=C\C[C@@H](C)[C@@H](O)[C@H]1C(=O)N[C@@H](CC)C(=O)N(C)CC(=O)N(C)[C@@H](CC(C)C)C(=O)N[C@@H](C(C)C)C(=O)N(C)[C@@H](CC(C)C)C(=O)N[C@@H](C)C(=O)N[C@H](C)C(=O)N(C)[C@@H](CC(C)C)C(=O)N(C)[C@@H](CC(C)C)C(=O)N(C)[C@@H](C(C)C)C(=O)N1C	-14.7% (inactive)	
CCOC(=O)c1nnn(-c2nonc2N)c1-c1ccccc1	5.69% (inactive)	
NC(=O)c1nn(-c2ccccc2)c(=O)cc1O	7.3% (inactive)	
O=C1C2ON(c3ccccc3)C(c3ccncc3)C2C(=O)N1c1ccccc1 (configuration not stated)	17.4% (inactive)	
Cc1c(C(=O)Nc2ccc(OCc3ccccc3)cc2)cccc1[N+](=O)[O-]	-5.06% (inactive)	
COCCn1c(=O)c(-c2cccs2)nc2cncnc21	-11.4% (inactive)	
O=C(CSc1nc(-c2ccccc2)cs1)N1CCc2ccccc21	-2.29% (inactive)	
COc1ccccc1CN1CCC2(CC1)CCN(C(C)=O)CC2		5.01 µM (active)
Cc1cc(C2(c3cc(C)c(O)c(C(=O)O)c3)OS(=O)(=O)c3ccccc32)cc(C(=O)O)c1O	5.11% [at 11.4 µM] (inactive)	
CN(C)c1ncc2nc(-c3ccc(F)cc3)c(=O)n(CCc3ccccc3)c2n1	0.289% (inactive)	

SMILES	activity, negative = inhibition	AC50
C=CCn1c(Cc2ccc(OC)cc2)nnc1SCC(=O)c1cccc([N+](=O)[O-])c1	-4.53% (inactive)	
CN(Cc1n[nH]c(=S)n1C)S(=O)(=O)c1ccccc1	-5.55% (inactive)	
C[C@@H](CN(C)C)CN1c2ccccc2CCc2ccccc21		12.6 µM (active) and 5.01 µM (active)
O=C(CSc1ccc(C(F)(F)F)cc1[N+](=O)[O-])Nc1ccccc1	-20.2% (inactive)	
O=C(OCC1CC(c2ccccc2)=NO1)c1ccc(Cl)cc1 (configuration not stated)	-3.1% (inactive)	
Cn1c2c(c(=O)n(C)c1=O)CN(CCN1CCNCC1)CN2	7.25% (inactive)	
COc1ccc2[nH]c3c(NCCCN4CCCC4=O)ncnc3c2c1	-9.24% (inactive)	
O=C(O)Cc1ccc(O)c(O)c1	-3.67% (inactive)	
COc1ccc(/C=N/NC(=O)C2CCN(c3ncc(C(F)(F)F)cc3Cl)CC2)cc1	-8.71% (inactive)	
CCOc1ccc(N2C(=O)CN=C2Nc2ccccc2F)cc1	-7.99% (inactive)	
COC(=O)Cc1c(C)nc2nc(NCc3ccccc3OC)[nH]n2c1=O	-2.97% (inactive)	
O=C(CCNC(=O)c1ccccc1)OCN1C(=O)c2ccccc2C1=O	4.05% (inactive)	
Cc1ccc(NCCC(=O)c2ccc(Cl)c(Cl)c2)cc1	-27.8% (inactive)	
COC(=O)c1cc(OC)c(OC)cc1NC(=O)CSc1ccc(C)cc1	7.75% (inactive)	
Clc1ccccc1CNCC1CCC(CNCc2ccccc2Cl)CC1 (configuration not stated)		12.6 µM (active)
O=C(c1ccco1)N1CCC2(CC1)CN(c1ccccc1)C2	-1.67% (inactive)	
